Compound activity as filed in PubChem BioAssay.
SMN2 splice enh = enhancers of SMN2 splice variant expression. HEK293 SMN2-luciferase splicing reporter, luminescence, 30-36 h. Potency, µM (highest dose often 46.1 µM), most hits filed as activators. 210,000 tested, 2.8% active. AID 1458; also: nearly all actives have a fitted effect of over 55% in size
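HEK293 cells carry an SMN2 […]–luciferase reporter in which exon 7 inclusion puts luciferase in frame. Cells were plated 10-12 h before compound addition, then incubated 30-36 h at 37C. ONE-Glo luminescence was read; sodium butyrate at 4.5 mM final served as control.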
NPC1 prom act = activators of NPC1 promoter | Huh7 NPC1 promoter luciferase reporter, 24 h | Potency, µM (highest dose often 9.22 µM), actives largely listed as activators | 320,000 tested, 2.4% active; also: nearly all actives have a fitted effect of over 60% in size
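Cells: Huh7 expressing luciferase under the NPC1 promoter, 1500/well. Seeded 2 h, compound added, incubated 24 h at 37 °C. Luciferase reagent, 10 min ambient, then luminescence.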
Rab9 promoter act = activators of Rab9 promoter; Huh7 Rab9 promoter-luciferase reporter, luminescence, 24 h; Potency, µM (highest dose often 9.22 µM), usual class: activators; 320,000 tested, 2.8% active; AID 485297; also: nearly all actives have a fitted effect of over 60% in size
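Measured in stably transfected Huh7 cells bearing a Rab9 promoter–luciferase construct: 24 h compound treatment at 37 °C, followed by luminescence detection.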
ELG1 genotoxic = induces genotoxicity in HEK293T cells with luciferase-tagged ELG1 | Potency, µM (series often up to 46 µM), hits mostly activators | HEK293T ELG1-luciferase reporter, luminescence, 16 h | 330,000 tested, 1.3% active; also: nearly all actives have a fitted effect of over 60% in size
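Luminescence read-out: rising ELG1-luciferase signal, reflecting elevated ELG1 protein under genetic stress, flags genotoxic compounds. Cells were treated for 16 hr at 37 °C before ONE-Glo detection.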
ELG1 repair inh = ELG1-dependent DNA repair inhibition; 330,000 tested, 2.3% active; Potency, µM (titrated, usually from 46.1 µM), usual class: inhibitors; AID 504467; HEK293T ELG1-luciferase reporter, luminescence, 16 h; DNA damage induced by 5-fluorouridine; also: nearly all actives have a fitted effect of over 55% in size
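Quantitative HTS, concentration-response format. 2,000 cells/well co-treated with 5-fluorouridine and compound, 16 hr in 5% CO2 at 37 °C; ONE-Glo luminescence read after 30 min.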
FLuc counter = firefly luciferase modulation, counter-screen for miR-21 project. Potency, µM (highest dose often 57.5 µM), hits mostly inhibitors. 360,000 tested, 6.9% active. purified FLuc, Km substrates, luminescence inhibition; also: nearly all actives have a fitted effect of over 55% in size
Target sequence (P08659 whole entry, looked up): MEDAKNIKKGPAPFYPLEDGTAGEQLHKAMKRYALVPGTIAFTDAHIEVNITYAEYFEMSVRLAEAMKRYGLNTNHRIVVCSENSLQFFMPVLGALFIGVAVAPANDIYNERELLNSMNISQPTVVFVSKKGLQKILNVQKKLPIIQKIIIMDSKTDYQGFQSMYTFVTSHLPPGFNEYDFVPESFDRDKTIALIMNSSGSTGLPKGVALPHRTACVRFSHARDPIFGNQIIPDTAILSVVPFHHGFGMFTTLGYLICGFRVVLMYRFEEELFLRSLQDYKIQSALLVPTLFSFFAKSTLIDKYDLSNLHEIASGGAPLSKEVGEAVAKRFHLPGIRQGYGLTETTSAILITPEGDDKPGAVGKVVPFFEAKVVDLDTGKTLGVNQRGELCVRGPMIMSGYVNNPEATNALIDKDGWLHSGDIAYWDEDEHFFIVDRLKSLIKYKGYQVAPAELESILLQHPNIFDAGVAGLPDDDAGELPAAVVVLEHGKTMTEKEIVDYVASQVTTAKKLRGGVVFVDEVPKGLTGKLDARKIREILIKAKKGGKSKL
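Purified P. pyralis luciferase (10nM final) with 10uM D-luciferin and 10uM ATP (Km levels) in 50mM Tris acetate pH 7.5, 10mM Mg acetate, 0.01% Tween-20, 0.05% BSA; qHTS 6-point titration, ~60 µM downward; luminescence read.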
ELG1 FLuc counter = luciferase inhibition in cell-free luciferin readout for ELG1 hits; shares compounds with ELG1 repair inh; AID 624247; 350 tested, 3% active; cell-free firefly luciferase luminescence counter-screen, ViewLux; Potency, µM (top dose mostly 46.1 µM), usual class: inhibitors
ELG1 Luc conf = inhibits ELG1-dependent DNA repair in HEK293T cells, confirmed. shares compounds with ELG1 repair inh. HEK293T ELG1-luciferase levels, luminescence; cells co-treated with 5-fluorouridine. Potency, µM (highest dose often 46.1 µM), most hits filed as inhibitors. 670 tested, 68% active. AID 624248; also: nearly all actives have a fitted effect of over 55% in size
ELG1-Luc MMS = confirmation of human ELG1 repair inhibitors, MMS stimulated. shares compounds with ELG1 repair inh. HEK293T luciferase-tagged ELG1 level, MMS stimulated. Potency, µM (titrated, usually from 46.1 µM), usual class: inhibitors. 670 tested, 53% active. AID 624249; also: nearly all actives have a fitted effect of over 60% in size
ELG1 5FU viab = confirmation of ELG1 repair inhibitors: viability with 5FU; 670 tested, under 10 active; cell viability with 5-FU, ELG1-dependent repair; Potency, µM (doses to about 46.1 µM), usual class: cytotoxic; shares compounds with ELG1 repair inh;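 also: ELG1-luc HEK293T cells cotreated with 5-fluorouridine at 10 µM final; viability measured 16 h after compound addition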
ELG1 MMS viab = confirmation of ELG1 repair inhibitors: viability with MMS. shares compounds with ELG1 repair inh. Cell viability with MMS, ELG1-dependent DNA repair. Potency, µM (titrated, usually from 46.1 µM), actives largely listed as cytotoxic. 670 tested, 33% active;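 also: ELG1-luc HEK293T cells co-treated with 10 µM MMS; viability read 16 h after compound addition; nearly all actives have a fitted effect of over 60% in size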
Cell viab unstim = counter-screen for ELG1 repair inhibitors: unstimulated cell viability. shares compounds with ELG1 repair inh. Potency, µM (highest dose often 45.9 µM), actives largely listed as cytotoxic. cell viability counter-screen, unstimulated, luminescence. 900 tested, 8% active. AID 624252;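 also: compound exposure lasted 16 hours before reading; nearly all actives have a fitted effect of over 55% in size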
FLuc enzyme = firefly luciferase inhibition counter-screen | shares compounds with ELG1 repair inh | purified firefly luciferase, luminescence counter-screen | Potency, µM (series often up to 57.5 µM), hits mostly inhibitors | 350 tested, 10% active | AID 624253
Hits are given with their value; 0 = inactive; ? = inconclusive; - = no result given; [ ] = remark or other dose. A selection: hits, their analogues and other compounds. The true share with any hit is near 9.2%. Calls follow the shape of the dose curve; as a rule, active = well fitted curve in the direction sought with a large enough effect; inconclusive = small, poorly fitted or top-dose-only effect, or another doubt; inactive = no such curve, though single readings can be large; an effect the other way counts as inactive or inconclusive.

SMILES	SMN2 splice enh	NPC1 prom act	Rab9 promoter act	ELG1 genotoxic	ELG1 repair inh	FLuc counter	ELG1 Luc conf	ELG1-Luc MMS	ELG1 5FU viab	ELG1 MMS viab	Cell viab unstim	others
CC(C)(C)OC(=O)NCc1ccc(NC(=O)c2nc[nH]c2C(=O)NCCNC(=O)c2[nH]cnc2C(=O)Nc2ccc(CNC(=O)OC(C)(C)C)cc2)cc1	-	-	-	0	1.3µM	-	1.1µM	3.5µM	0	?	?
CCc1ccc(CN2CCCC(CNC(=O)c3cccc(OC)c3OC)C2)cc1 (configuration not stated)	-	0	0	0	0	0	-	-	-	-	-
CCc1nnc(NC(=O)C(CC)CC)s1	-	0	0	0	0	0	-	-	-	-	-
O=C(NCc1cccnc1)c1ccc(NC(=O)c2ccc(Br)cc2)cc1	-	0	0	0	2.3µM	0	0	0.025µM	0	0.025µM	0
Cc1ccnc(NC(=O)c2ccccc2NC(=O)C(C)(C)C)c1	0	0	0	0	?	0	-	-	-	-	-
COc1ccc2oc(=O)c(C(=O)NCCc3c(C)[nH]c4c(C)cccc34)cc2c1	0	-	-	-	-	0	-	-	-	-	-
C[C@H](CCC(=O)NCC(=O)O)C1CC[C@H]2[C@H]3C(C[C@H](O)[C@]12C)[C@@]1(C)CC[C@@H](O)C[C@H]1C[C@H]3O (some centres not stated)	0	-	-	-	-	-	-	-	-	-	-
COc1ccc(-n2c(C)c(C(C)=O)c3cc(OC(C)=O)ccc32)cc1	-	0	0	0	0.82µM	0	0.629µM	?	0	0	0	ELG1 FLuc counter=0;FLuc enzyme=0
N#C/C(=C\c1c(Cl)cccc1Cl)c1nc2ccccc2[nH]1	-	0	0	0	0	?	-	-	-	-	-
COc1ccccc1-c1nc2c(c(SCC(=O)N3CCCCC3)n1)Cc1c(CO)cnc(C)c1O2	-	0	0	0[9.26 µM]	8.2µM	0	10µM	?	?	?	?	ELG1 FLuc counter=0;FLuc enzyme=0
COc1ccccc1CN(Cc1nc2ccccc2c(=O)[nH]1)S(=O)(=O)c1ccc2ccccc2c1	0	0	0	0	3.66µM	0	7.91µM	6.28µM	?	15.8µM	17.7µM
O=c1c2ccccc2oc2nc(-c3ccco3)n(CCc3ccccc3)c(=O)c12	0	0	0	0	0	0	-	-	-	-	-
CCOc1ccc(N=Nc2c(C)[nH]n(-c3ccccc3)c2=O)cc1	-	0	0	0	0	?	-	-	-	-	-
Cn1cc(C(=O)N/N=C/c2c(O)ccc3ccccc23)ccc1=O	0	0	0	?	2.3µM	0	?	3.1µM	0	14µM	?
CC(=O)Nc1nc2cc(C(N)=O)ccc2s1	-	0	0	0	0	0	-	-	-	-	-
COc1ccc(C(=O)Nc2cnn(Cc3c(F)cccc3Cl)c2)cc1OC	-	0	0	0	?	19µM	0	0	?	0	0
